Results filed as inconclusive are left out. A number with no mark means an inactive call. Calls of active or inactive are those of the source. Unless noted, the call rests on the fitted dose curve; in most records, active means well fitted curve in the direction sought with a large enough effect in the repeat runs; inconclusive means weak or mixed curves; inactive means no such curve, though single readings can be large; an effect the other way counts as inactive or inconclusive.

This note sets out measurements from PubChem BioAssay (Tox21).

Experiment [1] in a line: qHTS assay to identify aromatase inhibitors - cell viability counter screen (AID 743084).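 Further: cells stimulated with testosterone during compound exposure; nearly all actives have a fitted effect of over 55% in size.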 Further: potency means the concentration at half of the fitted maximal effect. For orientation: qHTS replaces the single test concentration by a dilution series.
Experiment [2] has as its target Aryl hydrocarbon receptor (Homo sapiens) (UniProt P35869). Briefly: qHTS assay to identify small molecule that activate the aryl hydrocarbon receptor (AhR) signaling pathway (AID 743085). Further: nearly all actives have a fitted effect of over 15% in size. Further: potency means the concentration at half of the fitted maximal effect.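 On activation: HG2L7.5c1 human HepG2 liver cells with stably integrated DRE-driven firefly reporter; series mostly up to about 70 µM.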 Summed up: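 Luminescence read-out: ONE-Glo reagent, 30 min at room temperature, in HG2L7.5c1 HepG2 reporter cells treated 24 h at 37C. Viability was measured beforehand by CellTiter-Fluor fluorescence after 30 min at 37C.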

Experiment [3] is described as follows: qHTS assay to identify small molecule antagonists of the peroxisome proliferator-activated receptor gamma (PPARg) signaling pathway - cell viability counter screen (AID 743194). Further: nearly all actives have a fitted effect of over 55% in size. Summed up: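 PPARg-UAS-bla HEK293H cells were plated, rested 5 h at 37 C, then treated with compounds plus rosiglitazone (50 nM final) for 17 h at 37 C; viability was then read by CellTiter-Glo luminescence after 30 min at room temperature.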

The nature of experiment [4]: qHTS assay for small molecule agonists of the antioxidant response element (ARE) signaling pathway - cell viability counter screen (AID 743203; calls by dose curve; further: nearly all actives have a fitted effect of over 55% in size). Summed up:
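Following 16 hrs of compound treatment at 37C, HepG2 cells with an ARE-controlled beta-lactamase gene were lysed with CellTiter-Glo. Luminescence was read after 30 min at room temperature.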

Experiment [5] in a line: qHTS assay for small molecule activators of the heat shock response signaling pathway - cell viability counter screen (AID 743209). Further: nearly all actives have a fitted effect of over 50% in size. In short, it runs like this:
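Readout: CellTiter-Glo luminescence, 30 min at room temperature. System: HSE-bla HeLa cells, 1500/well, plated overnight. Treatment: compounds in DMSO, 5 h at 37 C.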

Experiment [6] in a line: qHTS assay for small molecule activators of the heat shock response signaling pathway (AID 743210; active means well fitted activation curve with a large enough effect in the signal ratio in the repeat runs, with a control signal flat, not every such curve was filed as active; the % refers to the signal ratio;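 further: HeLa cells with beta-lactamase reporter driven by heat shock elements; series mostly up to about 63 µM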). In short, it runs like this:
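Reporter gene assay: HeLa cells stably bearing an HSE-bla construct, compound treatment 5 h at 37 C, LiveBLAzer substrate 2.5 h at RT, fluorescence intensity.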

Experiment [7] can be described thus: qHTS assay to identify small molecule that activate the aryl hydrocarbon receptor (AhR) signaling pathway - cell viability counter screen (AID 743086). Further: nearly all actives have a fitted effect of over 45% in size. Further: potency means the concentration at half of the fitted maximal effect.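 On viability change, negative = cytotoxic: HepG2 liver cells carrying the AhR DRE luciferase reporter; series mostly up to about 70 µM.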 In short, it runs like this: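 HepG2-AhR-luc (HG2L7.5c1) cells, 4000/well, were preincubated 5 h at 37C, exposed to compound in qHTS format for 24 hr at 37C, then given CellTiter-Fluor for 30 min; viability was read as fluorescence in the reporter wells.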

The target in experiment [8] is Peroxisome proliferator-activated receptor gamma (Homo sapiens) (UniProt P37231). The experiment in a line: qHTS assay to identify small molecule agonists of the peroxisome proliferator-activated receptor gamma (PPARg) signaling pathway (AID 743094; active means well fitted activation curve with a large enough effect in the signal ratio in the repeat runs, not every such curve was filed as active; the % refers to the signal ratio). In short, it runs like this:
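Compounds dissolved in DMSO were added to PPARg UAS-bla HEK293H cells for 17 h at 37C, and reporter expression was quantified by fluorescence intensity after 1 h with LiveBLAzer B/G FRET substrate.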

Experiment [9] shares this target. The experiment in a line: qHTS assay to identify small molecule antagonists of the peroxisome proliferator-activated receptor gamma (PPARg) signaling pathway (AID 743191; calls by dose curve; further: nearly all actives have a fitted effect of over 30% in size; further: potency means the concentration at half of the fitted maximal effect; on ratio activity, negative = inhibition: series mostly up to about 63 µM). In short, it runs like this: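 GeneBLAzer PPARg UAS-bla HEK293H cells carrying a UAS-driven beta-lactamase reporter were plated at 3000 cells/well, preincubated 5 h at 37C, then given compound for 17 h at 37C; LiveBLAzer B/G FRET substrate was read after 1 h at room temperature.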

A short description of experiment [10]: qHTS assay for small molecule agonists of the antioxidant response element (ARE) signaling pathway (AID 743202; active means well fitted activation curve with a large enough effect in the signal ratio in the repeat runs, not every such curve was filed as active; the % refers to the signal ratio; further: potency means the concentration at half of the fitted maximal effect). In short, it runs like this: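 Compounds delivered in DMSO to ARE-bla HepG2 cells (2,000 cells/well, pre-incubated 5 h) and left 16 h at 37 C. LiveBLAzer B/G FRET substrate then added for 2 h at RT before fluorescence reading.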
On the % scale 0 is the no-effect control and ±100 the full control effect.

Chain of Aryl hydrocarbon receptor (Homo sapiens) (P35869 whole entry, looked up): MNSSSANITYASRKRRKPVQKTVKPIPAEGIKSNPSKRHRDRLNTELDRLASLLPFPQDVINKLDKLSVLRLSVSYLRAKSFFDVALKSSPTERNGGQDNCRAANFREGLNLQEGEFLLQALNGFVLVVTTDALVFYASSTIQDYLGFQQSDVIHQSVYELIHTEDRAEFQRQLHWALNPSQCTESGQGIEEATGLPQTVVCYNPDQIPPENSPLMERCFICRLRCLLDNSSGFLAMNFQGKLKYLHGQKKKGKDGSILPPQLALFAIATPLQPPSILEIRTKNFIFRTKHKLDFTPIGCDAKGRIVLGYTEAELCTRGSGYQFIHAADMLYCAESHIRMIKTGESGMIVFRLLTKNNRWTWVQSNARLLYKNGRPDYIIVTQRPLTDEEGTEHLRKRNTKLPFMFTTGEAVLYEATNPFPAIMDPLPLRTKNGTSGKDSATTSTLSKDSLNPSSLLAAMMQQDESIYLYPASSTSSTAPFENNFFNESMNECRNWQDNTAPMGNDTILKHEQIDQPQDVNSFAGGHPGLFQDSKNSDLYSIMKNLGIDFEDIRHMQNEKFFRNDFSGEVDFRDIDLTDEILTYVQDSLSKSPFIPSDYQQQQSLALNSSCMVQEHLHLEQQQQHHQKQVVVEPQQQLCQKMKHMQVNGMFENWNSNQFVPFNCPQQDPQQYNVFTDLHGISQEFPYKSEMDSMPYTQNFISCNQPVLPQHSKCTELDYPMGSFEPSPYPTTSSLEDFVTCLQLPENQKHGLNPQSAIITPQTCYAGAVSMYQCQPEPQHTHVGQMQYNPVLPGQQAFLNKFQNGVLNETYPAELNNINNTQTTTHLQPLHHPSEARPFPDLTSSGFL
Chain of Peroxisome proliferator-activated receptor gamma (Homo sapiens) (P37231 whole entry, looked up): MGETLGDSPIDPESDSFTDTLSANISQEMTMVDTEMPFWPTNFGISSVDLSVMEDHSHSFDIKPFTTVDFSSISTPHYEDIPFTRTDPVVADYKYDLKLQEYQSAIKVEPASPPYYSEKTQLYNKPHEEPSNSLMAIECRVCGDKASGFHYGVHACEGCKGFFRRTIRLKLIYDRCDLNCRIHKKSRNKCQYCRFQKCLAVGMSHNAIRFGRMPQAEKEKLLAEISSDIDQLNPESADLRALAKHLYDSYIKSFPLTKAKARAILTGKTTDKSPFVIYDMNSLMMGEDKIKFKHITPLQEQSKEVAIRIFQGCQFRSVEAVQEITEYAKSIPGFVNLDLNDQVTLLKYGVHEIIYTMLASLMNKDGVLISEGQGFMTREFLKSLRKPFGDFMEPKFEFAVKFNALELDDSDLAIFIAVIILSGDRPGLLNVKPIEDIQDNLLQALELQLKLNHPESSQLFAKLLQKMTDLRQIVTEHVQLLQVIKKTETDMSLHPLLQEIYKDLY

As for `COc1cc(C(C)=O)ccc1OCCCN1CCC(c2noc3cc(F)ccc23)CC1`, the Potency result in experiment [1], in experiment [2], in experiment [3], in experiment [4], in experiment [5] and in [6] was “inactive” in each case.

As to `Cc1ccc(N(CCO)CCO)cc1`, the Potency entry in experiment [1], in experiment [7], in experiment [9], in experiment [3], in experiment [4] and in [5] was “inactive” each time. Besides, in [6], the Potency entry is “inactive”. Further, the outcome in experiment [8] was inactive.

On to `COC(=O)CC(C(C)=O)C(=O)OC` (centres undefined), for which the Potency entry in experiment [1], in [2], in experiment [7], in experiment [3], in [4] and in [5] was “inactive” in each case. In addition, the Potency result in experiment [6] is “inactive”.

`Nc1ccc(S(=O)(=O)NCc2ccccc2)cc1`: the Potency entry in experiment [1], in experiment [7], in [9], in [3], in [10] and in [4] was “inactive” in each case. In addition, the Potency result in experiment [5] and in experiment [6] was “inactive” in each case. The outcome in experiment [8] was inactive.

On to `COc1ccc(/C=C/C(=O)c2ccc(OC)cc2OC)cc1`, for which the Potency result in [1], in experiment [7], in experiment [3], in [4] and in experiment [5] was “inactive” throughout. For the same compound, in [8], the outcome was inactive. Further, in experiment [9], the Potency was 9.44 µM (active).

Turning to `Nc1nc(-c2ccc([N+](=O)[O-])cc2)cs1`, the Potency result in experiment [1], in [7], in experiment [9], in [3], in [5] and in experiment [6] was “inactive” throughout. The result in experiment [8] was inactive.

`O=C(O)c1ccc(O)cc1O`: the Potency entry in [1], in experiment [7], in experiment [9], in [3], in [10] and in [5] was “inactive” each time. In addition, the Potency result in experiment [6] is “inactive”. Further, the compound was called inactive in [8].

On to `O=C1c2ccccc2C(=O)c2c(O)ccc(O)c21`, for which the Potency in [1] is 38.6 µM (active); in experiment [2], 7.7 µM (active); in experiment [10], 2.73 µM (active). In addition, the Potency entry in experiment [9], in experiment [5] and in [6] was “inactive” in each case.

As for `CCN(Cc1cccc(S(=O)(=O)O)c1)c1ccc(C(=C2C=CC(=[N+](CC)Cc3cccc(S(=O)(=O)O)c3)C=C2)c2ccc(O)cc2S(=O)(=O)[O-])cc1`, the Potency in experiment [1] is 29.5 µM (active); in experiment [7], 16.6 µM (active). Further, the result in experiment [8] was inactive. For the same compound, the Potency result in [9], in [3], in experiment [10] and in experiment [6] was “inactive” each time.

With `CCC(Cl)CC(Cl)C(Cl)C(Cl)C(Cl)C(C)Cl` (centres undefined), the Potency result in [1] and in experiment [7] was “inactive” each time. The compound was classed as inactive in experiment [8]. In experiment [9], the ratio activity, negative = inhibition is -28.9% [at 13.2 µM]. In addition, the activity change, negative = cytotoxicity in experiment [3] was -22.8% [at 13.2 µM]; in experiment [5], 2.25% [at 13.2 µM]. In addition, in [10], the activation was 7.21% [at 18.1 µM]. For the same compound, in experiment [4], the viability change, negative = cytotoxic is -17% [at 18.1 µM].

Consider `Nc1ccn([C@H]2CS[C@@H](CO)O2)c(=O)n1`, for which the Potency result in experiment [1], in experiment [2], in experiment [7], in experiment [5] and in [6] was “inactive” each time.

In the case of `O=C(Nc1ccc(C(=O)O)c(O)c1)c1ccccc1`, the Potency entry in [1], in [7], in experiment [3], in experiment [10], in [4] and in experiment [5] was “inactive” throughout. For the same compound, the Potency entry in experiment [6] is “inactive”. The compound was called inactive in [8].

For `O=C1OC(=O)c2c(Br)c(Br)c(Br)c(Br)c21`, the Potency result in experiment [1], in experiment [7], in experiment [3], in experiment [4], in experiment [5] and in [6] was “inactive” in each case. Further, the compound was called inactive in experiment [8].

`Cc1ccc(Nc2c(F)cccc2Cl)c(CC(=O)O)c1`: the Potency entry in [1], in experiment [7], in experiment [3], in [4], in [5] and in [6] was “inactive” each time.

Consider `CCCCC(CC)COS(=O)(=O)O` (centres undefined), for which the Potency entry in experiment [1], in experiment [7], in experiment [3], in experiment [5] and in experiment [6] was “inactive” in each case.

`COc1cc(OC)c2ccc(=O)oc2c1`: the Potency entry in experiment [1], in experiment [7], in experiment [3], in [5] and in experiment [6] was “inactive” throughout. Further, in experiment [8], the result was inactive.

With `CCN(CC)c1cccc(O)c1`, the Potency entry in [1], in experiment [7], in experiment [3], in [5] and in experiment [6] was “inactive” in each case. In addition, the outcome in experiment [8] was inactive.

Regarding `CC(C)c1ccc(C#N)cc1`, the Potency entry in [1], in experiment [7], in experiment [9], in experiment [3], in experiment [10] and in experiment [5] was “inactive” throughout. In experiment [6], the Potency result was “inactive”.

For the compound `CCC1CCC(CCC(=O)O)C1` (centres undefined), the Potency result in experiment [1], in [7], in [3], in [4] and in experiment [5] was “inactive” in each case.

For `O=C(O)CN1C(=O)c2cccc3cccc(c23)C1=O`, the Potency result in [1], in experiment [7], in [9], in experiment [3], in experiment [10] and in [4] was “inactive” each time. Besides, the Potency entry in experiment [5] and in experiment [6] was “inactive” in each case.

Consider `CC1=C2[C@@H]([C@H](C)CC[C@H]2/C=C(\C)C(=O)O)[C@H](O)C1`, for which the Potency result in experiment [1], in experiment [7], in experiment [3], in [10], in [4] and in experiment [5] was “inactive” throughout.

Take `CCCC(=O)OC(=O)CCC`: the Potency entry in experiment [1], in experiment [7], in experiment [3], in experiment [4], in experiment [5] and in experiment [6] was “inactive” in each case.

On to `COC(=O)C1=C(C)NC(C)=C(C(=O)OC(C)(C)CN(C)CCC(c2ccccc2)c2ccccc2)C1c1cccc([N+](=O)[O-])c1` (centres undefined), for which the Potency entry in [1], in experiment [3], in experiment [4], in [5] and in [6] was “inactive” in each case. The compound was classed as inactive in experiment [8].

As for `CC(C)(C)NCC(O)COc1cccc2c1C[C@H](O)[C@H](O)C2` (some centres undefined), the Potency result in experiment [1], in experiment [7], in experiment [3], in experiment [10], in experiment [4] and in [5] was “inactive” in each case. The Potency result in experiment [6] is “inactive”. In [8], the compound was called inactive.

As to `COc1ccc(N)c([N+](=O)[O-])c1`, the Potency result in experiment [1], in experiment [3], in experiment [10], in experiment [4], in [5] and in experiment [6] was “inactive” each time. For the same compound, the result in [8] was inactive.

Regarding `CCOC(=O)c1ccc(NC(=O)CN2CCCCC2)cc1`, the Potency entry in [1], in [7], in experiment [3], in experiment [5] and in [6] was “inactive” in each case.
